# Data reported in paper PMC7862700, “An all-to-all approach to the identification of sequence-specific readers for epigenetic DNA modifications on cytosine”.
# Legend:
# Test in all cases: DAPPL (digital affinity profiling via proximity ligation, sequencing); 10 mM Tris-HCl pH 7.5, 50 mM NaCl, 1 mM DTT, 4% glycerol, room temperature, 30 min; GST-TFs on glutathione beads, 16-mer random dsDNA library, 0.1% formaldehyde crosslink after washing; high values mean tight binding
# [1] = biological target: T1, FLI1 (Homo sapiens, UniProt Q01543 1-452); conditions: protein: recombinant; tags: N-terminal GST; dsDNA, one strand shown
# T1 sequence: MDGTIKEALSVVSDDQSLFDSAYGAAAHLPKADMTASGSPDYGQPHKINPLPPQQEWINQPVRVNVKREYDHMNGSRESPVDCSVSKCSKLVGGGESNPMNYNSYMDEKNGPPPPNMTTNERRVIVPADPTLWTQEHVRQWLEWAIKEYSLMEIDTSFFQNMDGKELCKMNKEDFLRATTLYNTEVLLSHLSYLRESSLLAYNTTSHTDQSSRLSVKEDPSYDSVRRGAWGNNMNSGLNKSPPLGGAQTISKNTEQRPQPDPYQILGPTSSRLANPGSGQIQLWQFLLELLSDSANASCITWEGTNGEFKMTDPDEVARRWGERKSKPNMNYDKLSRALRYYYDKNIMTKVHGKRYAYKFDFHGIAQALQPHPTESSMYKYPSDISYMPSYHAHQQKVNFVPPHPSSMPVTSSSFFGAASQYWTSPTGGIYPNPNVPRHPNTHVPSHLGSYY
# Outline: (§1)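 Human transcription factors carrying a GST fusion were produced in yeast, bound to glutathione beads, tagged with DNA barcodes and pooled together with a tag-only sample. Each pool was held with 200 nmole of a random double-stranded 16-mer DNA library in Tris/NaCl/DTT/glycerol buffer for 30 min at room temperature, then washed, crosslinked in 0.1% formaldehyde, proximity-ligated with BsaI/T4 ligase (1 h, 37 °C), PCR-amplified and sequenced on an Illumina NextSeq500. Binding signal is the read frequency of each hexamer for a given factor divided by its frequency in the tag-only sample.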
# [2] = biological target: T2, ELK1 (Homo sapiens, UniProt P19419 1-428); conditions: protein: recombinant; tags: N-terminal GST; dsDNA, one strand shown
# T2 sequence: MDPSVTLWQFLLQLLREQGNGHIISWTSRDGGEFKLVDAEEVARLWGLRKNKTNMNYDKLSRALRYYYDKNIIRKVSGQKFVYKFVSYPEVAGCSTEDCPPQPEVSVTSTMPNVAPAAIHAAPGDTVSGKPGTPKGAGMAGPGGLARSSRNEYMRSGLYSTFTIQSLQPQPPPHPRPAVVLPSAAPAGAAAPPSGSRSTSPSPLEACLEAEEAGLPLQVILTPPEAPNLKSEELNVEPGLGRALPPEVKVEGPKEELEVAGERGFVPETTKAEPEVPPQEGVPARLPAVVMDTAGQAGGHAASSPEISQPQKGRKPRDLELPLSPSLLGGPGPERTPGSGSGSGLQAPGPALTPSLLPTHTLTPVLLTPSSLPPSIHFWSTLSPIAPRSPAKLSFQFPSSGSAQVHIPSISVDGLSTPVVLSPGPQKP
# Outline: as §1
# [3] = biological target: T3, GABPA (Homo sapiens, UniProt Q06546 1-454); conditions: protein: recombinant; tags: N-terminal GST; dsDNA, one strand shown
# T3 sequence: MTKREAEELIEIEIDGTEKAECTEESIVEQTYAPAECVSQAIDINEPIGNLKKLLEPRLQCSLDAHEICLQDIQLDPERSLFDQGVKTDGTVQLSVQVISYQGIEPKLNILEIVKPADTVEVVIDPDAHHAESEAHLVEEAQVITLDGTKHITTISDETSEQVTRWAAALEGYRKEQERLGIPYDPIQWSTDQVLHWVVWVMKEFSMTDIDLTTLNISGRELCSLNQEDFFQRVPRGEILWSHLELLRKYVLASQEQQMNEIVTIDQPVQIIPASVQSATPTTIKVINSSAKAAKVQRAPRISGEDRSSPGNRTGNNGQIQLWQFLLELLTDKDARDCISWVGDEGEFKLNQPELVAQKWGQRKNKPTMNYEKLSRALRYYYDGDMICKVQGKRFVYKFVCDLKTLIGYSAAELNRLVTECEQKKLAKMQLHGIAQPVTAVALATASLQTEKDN
# Outline: as §1
# [4] = biological target: T4, ERG (Homo sapiens, UniProt P11308 1-479); conditions: protein: recombinant; tags: N-terminal GST; dsDNA, one strand shown
# T4 sequence: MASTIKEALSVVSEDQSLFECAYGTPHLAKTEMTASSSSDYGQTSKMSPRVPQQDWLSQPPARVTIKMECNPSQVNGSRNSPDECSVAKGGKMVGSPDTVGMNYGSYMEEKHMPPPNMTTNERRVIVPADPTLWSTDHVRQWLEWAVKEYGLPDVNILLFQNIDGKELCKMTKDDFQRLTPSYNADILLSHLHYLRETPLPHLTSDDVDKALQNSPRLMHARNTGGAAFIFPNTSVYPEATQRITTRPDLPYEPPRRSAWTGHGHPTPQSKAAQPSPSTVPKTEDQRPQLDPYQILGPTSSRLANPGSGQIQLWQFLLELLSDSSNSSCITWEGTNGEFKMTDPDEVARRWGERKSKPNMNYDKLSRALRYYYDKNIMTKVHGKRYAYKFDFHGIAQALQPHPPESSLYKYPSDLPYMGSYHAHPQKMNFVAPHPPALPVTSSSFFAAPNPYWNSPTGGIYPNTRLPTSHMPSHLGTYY
# Outline: as §1
# [5] = biological target: ELF1 (Homo sapiens, UniProt P32519 1-619); conditions: protein: recombinant; tags: N-terminal GST; dsDNA, one strand shown
# Outline: as §1
# [6] = biological target: T5, EHF (Homo sapiens, UniProt Q9NZC4 1-300); conditions: protein: recombinant; tags: N-terminal GST; dsDNA, one strand shown
# T5 sequence: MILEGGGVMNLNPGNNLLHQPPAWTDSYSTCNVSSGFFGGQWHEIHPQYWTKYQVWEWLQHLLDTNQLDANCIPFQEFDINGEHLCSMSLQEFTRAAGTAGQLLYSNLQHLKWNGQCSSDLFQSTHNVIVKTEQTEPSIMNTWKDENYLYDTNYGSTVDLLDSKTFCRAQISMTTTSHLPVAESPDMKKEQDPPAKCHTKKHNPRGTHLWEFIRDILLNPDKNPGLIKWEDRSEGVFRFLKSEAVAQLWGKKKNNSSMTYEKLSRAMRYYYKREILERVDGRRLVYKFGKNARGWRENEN
# Outline: as §1
# [7] = biological target: SPI1 (Homo sapiens, UniProt P17947 1-270); conditions: protein: recombinant; tags: N-terminal GST; dsDNA, one strand shown
# Outline: as §1
# [8] = biological target: SPIB (Homo sapiens, UniProt Q01892 1-262); conditions: protein: recombinant; tags: N-terminal GST; dsDNA, one strand shown
# Outline: as §1
# [9] = biological target: T6, ELK3 (Homo sapiens, UniProt P41970 1-407); conditions: protein: recombinant; tags: N-terminal GST; dsDNA, one strand shown
# T6 sequence: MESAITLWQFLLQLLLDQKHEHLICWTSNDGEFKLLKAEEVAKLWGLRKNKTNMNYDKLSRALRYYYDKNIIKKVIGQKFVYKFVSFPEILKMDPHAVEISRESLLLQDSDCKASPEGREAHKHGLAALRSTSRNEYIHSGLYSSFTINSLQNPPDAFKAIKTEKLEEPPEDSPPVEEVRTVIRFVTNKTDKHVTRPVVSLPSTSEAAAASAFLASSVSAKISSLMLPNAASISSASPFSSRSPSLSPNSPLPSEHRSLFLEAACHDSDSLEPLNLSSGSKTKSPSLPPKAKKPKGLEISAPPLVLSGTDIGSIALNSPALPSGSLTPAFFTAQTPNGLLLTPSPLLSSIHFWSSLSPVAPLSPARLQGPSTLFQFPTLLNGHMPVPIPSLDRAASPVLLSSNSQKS
# Outline: as §1
# [10] = biological target: T7, FEV (Homo sapiens, UniProt Q99581 1-238); conditions: protein: recombinant; tags: N-terminal GST; dsDNA, one strand shown
# T7 sequence: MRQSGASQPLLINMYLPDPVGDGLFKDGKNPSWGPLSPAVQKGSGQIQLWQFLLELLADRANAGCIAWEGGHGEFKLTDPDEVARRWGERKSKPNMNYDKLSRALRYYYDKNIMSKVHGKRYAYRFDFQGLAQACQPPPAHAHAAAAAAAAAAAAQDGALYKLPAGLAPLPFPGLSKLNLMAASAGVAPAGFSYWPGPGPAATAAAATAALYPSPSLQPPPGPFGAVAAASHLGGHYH
# Outline: as §1
# [11] = biological target: ETV5 (Homo sapiens, UniProt P41161 1-510); conditions: protein: recombinant; tags: N-terminal GST; dsDNA, one strand shown
# Outline: as §1
# [12] = biological target: HSF1 (Homo sapiens, UniProt Q00613 1-529); conditions: protein: recombinant; tags: N-terminal GST; chain copies: 3; dsDNA, one strand shown
# Outline: as §1
# [13] = biological target: T8, SPIC (Homo sapiens, UniProt Q8N5J4 1-248); conditions: protein: recombinant; tags: N-terminal GST; dsDNA, one strand shown
# T8 sequence: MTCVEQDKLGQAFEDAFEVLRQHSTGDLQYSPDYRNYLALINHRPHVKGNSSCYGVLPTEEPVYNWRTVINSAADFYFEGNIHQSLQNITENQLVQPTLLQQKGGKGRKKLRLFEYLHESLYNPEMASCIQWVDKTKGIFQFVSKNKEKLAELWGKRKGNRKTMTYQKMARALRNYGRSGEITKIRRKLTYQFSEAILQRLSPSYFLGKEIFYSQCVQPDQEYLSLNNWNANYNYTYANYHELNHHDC
# Outline: as §1
# [14] = biological target: ELF4 (Homo sapiens, UniProt Q99607 1-663); conditions: protein: recombinant; tags: N-terminal GST; dsDNA, one strand shown
# Outline: as §1
# [15] = biological target: T9, ELK4 (Homo sapiens, UniProt P28324-2 1-405); conditions: protein: recombinant; tags: N-terminal GST; dsDNA, one strand shown
# T9 sequence: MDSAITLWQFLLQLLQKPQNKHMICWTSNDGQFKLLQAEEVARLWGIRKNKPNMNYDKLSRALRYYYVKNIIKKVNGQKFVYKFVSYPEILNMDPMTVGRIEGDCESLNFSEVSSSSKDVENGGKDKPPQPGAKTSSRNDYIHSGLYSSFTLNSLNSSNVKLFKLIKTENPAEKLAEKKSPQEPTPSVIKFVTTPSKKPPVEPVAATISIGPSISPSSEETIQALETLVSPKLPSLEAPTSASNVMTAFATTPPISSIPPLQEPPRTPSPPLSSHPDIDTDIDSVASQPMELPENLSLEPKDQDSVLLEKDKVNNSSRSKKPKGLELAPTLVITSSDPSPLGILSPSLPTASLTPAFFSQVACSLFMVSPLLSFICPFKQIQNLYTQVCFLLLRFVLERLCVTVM
# Outline: as §1
# [16] = biological target: T10, ETV2 (Homo sapiens, UniProt O00321 1-342); conditions: protein: recombinant; tags: N-terminal GST; dsDNA, one strand shown
# T10 sequence: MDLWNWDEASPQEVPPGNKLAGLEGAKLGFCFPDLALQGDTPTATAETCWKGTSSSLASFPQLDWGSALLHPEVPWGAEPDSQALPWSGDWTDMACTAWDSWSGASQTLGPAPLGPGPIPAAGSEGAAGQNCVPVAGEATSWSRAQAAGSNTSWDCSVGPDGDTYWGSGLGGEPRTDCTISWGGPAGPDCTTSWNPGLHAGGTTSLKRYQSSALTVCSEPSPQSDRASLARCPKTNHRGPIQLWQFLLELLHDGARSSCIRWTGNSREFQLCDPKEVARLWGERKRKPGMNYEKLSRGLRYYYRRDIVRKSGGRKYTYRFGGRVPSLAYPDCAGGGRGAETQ
# Outline: as §1
# [17] = biological target: T11, ELF3 (Homo sapiens, UniProt P78545 1-371); conditions: protein: recombinant; tags: N-terminal GST; dsDNA, one strand shown
# T11 sequence: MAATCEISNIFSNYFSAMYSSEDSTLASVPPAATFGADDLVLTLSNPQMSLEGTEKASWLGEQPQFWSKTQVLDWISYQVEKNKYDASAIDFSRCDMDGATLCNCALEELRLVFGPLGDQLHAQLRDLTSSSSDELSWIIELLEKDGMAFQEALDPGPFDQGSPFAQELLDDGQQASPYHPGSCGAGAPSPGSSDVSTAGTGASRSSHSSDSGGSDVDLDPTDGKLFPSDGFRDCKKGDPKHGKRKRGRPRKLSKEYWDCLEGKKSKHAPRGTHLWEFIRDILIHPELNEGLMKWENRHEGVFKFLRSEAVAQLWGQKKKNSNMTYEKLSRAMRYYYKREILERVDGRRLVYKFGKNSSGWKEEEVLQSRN
# Outline: as §1
# [18] = biological target: CRX (Homo sapiens, UniProt O43186 1-299); conditions: protein: recombinant; tags: N-terminal GST; dsDNA, one strand shown
# Outline: as §1
# [19] = biological target: ETV1 (Homo sapiens, UniProt P50549 1-477); conditions: protein: recombinant; tags: N-terminal GST; dsDNA, one strand shown
# Outline: as §1
# Sequence of CRX (O43186 whole entry): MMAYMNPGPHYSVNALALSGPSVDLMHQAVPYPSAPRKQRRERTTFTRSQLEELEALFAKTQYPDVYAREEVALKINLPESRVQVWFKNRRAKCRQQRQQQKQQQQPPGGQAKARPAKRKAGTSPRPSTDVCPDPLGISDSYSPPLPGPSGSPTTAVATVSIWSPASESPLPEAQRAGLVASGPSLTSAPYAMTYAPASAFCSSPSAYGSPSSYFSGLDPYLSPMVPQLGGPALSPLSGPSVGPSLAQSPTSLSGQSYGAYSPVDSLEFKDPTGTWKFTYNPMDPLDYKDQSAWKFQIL
# Sequence of ELF4 (Q99607 whole entry): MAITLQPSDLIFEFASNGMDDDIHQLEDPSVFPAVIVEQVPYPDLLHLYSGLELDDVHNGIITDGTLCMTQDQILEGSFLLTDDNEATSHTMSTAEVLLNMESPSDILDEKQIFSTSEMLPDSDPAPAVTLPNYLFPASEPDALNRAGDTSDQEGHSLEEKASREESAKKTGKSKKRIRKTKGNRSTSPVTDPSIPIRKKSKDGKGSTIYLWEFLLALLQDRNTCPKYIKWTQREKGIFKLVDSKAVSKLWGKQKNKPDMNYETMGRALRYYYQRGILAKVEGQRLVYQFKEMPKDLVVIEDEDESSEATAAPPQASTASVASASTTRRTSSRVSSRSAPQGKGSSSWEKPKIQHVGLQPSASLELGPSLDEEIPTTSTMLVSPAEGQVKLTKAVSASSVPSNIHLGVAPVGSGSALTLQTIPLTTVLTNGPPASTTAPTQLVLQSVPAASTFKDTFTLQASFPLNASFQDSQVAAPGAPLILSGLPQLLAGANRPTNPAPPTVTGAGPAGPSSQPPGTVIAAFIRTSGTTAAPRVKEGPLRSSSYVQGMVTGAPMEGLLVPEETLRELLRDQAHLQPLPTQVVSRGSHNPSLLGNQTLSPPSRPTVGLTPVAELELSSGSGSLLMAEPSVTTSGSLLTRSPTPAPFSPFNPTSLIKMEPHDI
# Sequence of HSF1 (Q00613 whole entry): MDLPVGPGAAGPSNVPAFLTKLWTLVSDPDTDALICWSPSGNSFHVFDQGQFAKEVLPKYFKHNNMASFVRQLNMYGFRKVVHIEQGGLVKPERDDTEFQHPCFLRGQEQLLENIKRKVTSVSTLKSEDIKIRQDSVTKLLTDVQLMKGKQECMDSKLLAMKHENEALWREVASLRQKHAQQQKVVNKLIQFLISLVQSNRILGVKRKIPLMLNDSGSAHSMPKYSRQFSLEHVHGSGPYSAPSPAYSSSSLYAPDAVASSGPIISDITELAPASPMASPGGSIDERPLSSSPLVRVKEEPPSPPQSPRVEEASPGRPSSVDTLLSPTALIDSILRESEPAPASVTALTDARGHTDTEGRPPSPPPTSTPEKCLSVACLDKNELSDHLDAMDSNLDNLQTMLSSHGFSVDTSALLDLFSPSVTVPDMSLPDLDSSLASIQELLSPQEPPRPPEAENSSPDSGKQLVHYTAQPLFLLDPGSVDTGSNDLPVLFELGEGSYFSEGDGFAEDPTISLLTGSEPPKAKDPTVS
# Sequence of ELF1 (P32519 whole entry): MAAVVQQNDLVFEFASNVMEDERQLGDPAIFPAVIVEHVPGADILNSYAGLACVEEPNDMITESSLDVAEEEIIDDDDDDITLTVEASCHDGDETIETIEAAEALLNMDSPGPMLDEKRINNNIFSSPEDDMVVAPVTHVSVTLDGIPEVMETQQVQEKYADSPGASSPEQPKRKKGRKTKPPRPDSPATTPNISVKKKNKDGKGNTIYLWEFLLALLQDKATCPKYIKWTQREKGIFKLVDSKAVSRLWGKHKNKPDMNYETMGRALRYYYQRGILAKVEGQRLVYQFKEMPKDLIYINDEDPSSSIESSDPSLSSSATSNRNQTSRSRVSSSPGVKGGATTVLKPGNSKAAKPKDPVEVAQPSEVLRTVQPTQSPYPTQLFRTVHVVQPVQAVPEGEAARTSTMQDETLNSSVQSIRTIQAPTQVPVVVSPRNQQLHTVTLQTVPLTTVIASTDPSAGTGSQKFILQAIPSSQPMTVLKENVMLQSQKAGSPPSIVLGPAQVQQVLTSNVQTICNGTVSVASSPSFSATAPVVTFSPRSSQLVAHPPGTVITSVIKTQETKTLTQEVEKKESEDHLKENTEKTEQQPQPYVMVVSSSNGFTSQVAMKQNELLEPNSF
# Sequence of ETV5 (P41161 whole entry): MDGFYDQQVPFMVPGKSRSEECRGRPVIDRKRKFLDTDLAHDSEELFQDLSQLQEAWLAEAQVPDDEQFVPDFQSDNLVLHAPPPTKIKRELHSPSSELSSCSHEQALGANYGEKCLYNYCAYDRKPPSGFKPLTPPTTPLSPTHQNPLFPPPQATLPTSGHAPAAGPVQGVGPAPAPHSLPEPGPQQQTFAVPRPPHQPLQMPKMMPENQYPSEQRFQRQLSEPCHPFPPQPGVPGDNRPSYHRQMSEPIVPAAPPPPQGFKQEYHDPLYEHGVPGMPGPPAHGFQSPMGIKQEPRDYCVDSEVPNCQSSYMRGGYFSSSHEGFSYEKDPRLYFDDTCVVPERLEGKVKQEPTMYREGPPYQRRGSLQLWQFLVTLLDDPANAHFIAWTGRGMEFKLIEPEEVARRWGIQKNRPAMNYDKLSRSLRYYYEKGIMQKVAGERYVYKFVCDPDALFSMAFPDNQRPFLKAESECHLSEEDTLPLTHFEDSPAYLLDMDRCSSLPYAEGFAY
# Sequence of SPIB (Q01892 whole entry): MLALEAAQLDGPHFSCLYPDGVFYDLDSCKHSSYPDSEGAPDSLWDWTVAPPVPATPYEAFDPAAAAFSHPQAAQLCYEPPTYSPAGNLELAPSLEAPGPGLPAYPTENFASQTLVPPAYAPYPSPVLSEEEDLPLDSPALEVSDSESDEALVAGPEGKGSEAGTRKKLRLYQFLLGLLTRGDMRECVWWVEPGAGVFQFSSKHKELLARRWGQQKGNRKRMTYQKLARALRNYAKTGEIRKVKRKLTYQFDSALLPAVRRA
# Sequence of ETV1 (P50549 whole entry): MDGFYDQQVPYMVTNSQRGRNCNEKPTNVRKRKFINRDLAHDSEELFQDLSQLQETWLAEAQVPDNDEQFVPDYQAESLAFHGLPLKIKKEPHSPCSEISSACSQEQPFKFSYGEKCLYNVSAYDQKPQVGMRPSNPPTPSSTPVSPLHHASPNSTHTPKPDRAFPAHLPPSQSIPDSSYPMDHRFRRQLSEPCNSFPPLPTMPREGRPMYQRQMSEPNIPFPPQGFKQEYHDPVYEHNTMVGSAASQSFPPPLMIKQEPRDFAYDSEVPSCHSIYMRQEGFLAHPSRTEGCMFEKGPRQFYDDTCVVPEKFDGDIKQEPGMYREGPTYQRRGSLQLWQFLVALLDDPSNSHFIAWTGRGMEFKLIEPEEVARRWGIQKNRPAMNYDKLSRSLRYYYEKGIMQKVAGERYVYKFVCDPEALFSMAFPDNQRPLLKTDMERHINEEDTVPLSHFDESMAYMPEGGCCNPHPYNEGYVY
sequence,measurement,setting,value
ATGATT,binding signal,[1],"1.22 fold enrichment (6-mer frequency, TF over GST control)"
same,binding signal,[2],"1.25 fold enrichment (6-mer frequency, TF over GST control)"
same,binding signal,[3],"1.37 fold enrichment (6-mer frequency, TF over GST control)"
same,binding signal,[4],"1.21 fold enrichment (6-mer frequency, TF over GST control)"
same,binding signal,[5],"1.21 fold enrichment (6-mer frequency, TF over GST control)"
same,binding signal,[6],"1.22 fold enrichment (6-mer frequency, TF over GST control)"
same,binding signal,[7],"1.17 fold enrichment (6-mer frequency, TF over GST control)"
same,binding signal,[8],"1.22 fold enrichment (6-mer frequency, TF over GST control)"
same,binding signal,[9],"1.09 fold enrichment (6-mer frequency, TF over GST control)"
same,binding signal,[10],"1.15 fold enrichment (6-mer frequency, TF over GST control)"
same,binding signal,[11],"1.18 fold enrichment (6-mer frequency, TF over GST control)"
same,binding signal,[12],"1.33 fold enrichment (6-mer frequency, TF over GST control)"
same,binding signal,[13],"1.17 fold enrichment (6-mer frequency, TF over GST control)"
same,binding signal,[14],"1.12 fold enrichment (6-mer frequency, TF over GST control)"
same,binding signal,[15],"1.21 fold enrichment (6-mer frequency, TF over GST control)"
same,binding signal,[16],"1.26 fold enrichment (6-mer frequency, TF over GST control)"
same,binding signal,[17],"1.12 fold enrichment (6-mer frequency, TF over GST control)"
same,binding signal,[18],"1.58 fold enrichment (6-mer frequency, TF over GST control)"
same,binding signal,[19],"1.19 fold enrichment (6-mer frequency, TF over GST control)"
